Compounds with a hit are over-represented: about 4.8% of the library has one in this group of screens.
SKKanGAS inh – SKKanGAS growth inhibition; S. pyogenes SKKanGAS, kanamycin growth, BacTiter-Glo, 6 h; inhibition, % at 7.5 µM; actives 1.3% (n = 300,000); AID 1662;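 active = mean replicate score, as percent of positive control median, at least 50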;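 note: strain carries kanamycin resistance gene driven by streptokinase promoter and grows in 40 µg/ml kanamycin; loss of luminescence reflects streptokinase promoter inhibition or plain growth inhibition; 0% = median of DMSO wells and 100% = positive control at its reference dose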
NALP1 inh – blocks the NALP1 inflammasome reconstituted in yeast; S. cerevisiae NALP1/ASC/caspase-1 growth, X-gal OD620, 72 h; inhibition, % at 10 µM; actives 0.61% (n = 280,000); AID 2071; in the data active = inhibition mostly above about 24%, no sharp cut-off; inactive = mostly below about 32%
tim10-1 inh – tim10-1 yeast growth inhibition; AID 463190; S. cerevisiae tim10-1 ts strain growth, BacTiter-Glo, 24 h; inhibition, % at 20 µM; actives 2.2% (n = 330,000);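 active = inhibition of at least 40%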;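 note: mutant grown at 25 °C; 0% = DMSO wells with yeast and 100% = wells holding no yeast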
tim23-1 inh – growth inhibitors of tim23-1 mutant yeast. S. cerevisiae tim23-1 growth, BacTiter-Glo luminescence, 24 h. inhibition, % at 20 µM. actives 1.3% (n = 330,000). AID 463212;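 active = growth inhibition of the mutant yeast at or above 50%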;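 note: temperature-sensitive mutant grown at 25 °C; plate controls were DMSO-treated mutant yeast for no effect and medium wells lacking yeast for full effect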
PfHsp90 yeast 2 – growth inhibition of yeast expressing Plasmodium Hsp90. S. cerevisiae expressing PfHsp90, BacTiter-Glo ATP, 48 h; yeast lacking PDR1 and PDR3 efflux regulators. AID 504621. inhibition, % at 9.4 µM. actives 0.32% (n = 310,000);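 active = every replicate shows inhibition above about 80%, whatever the replicate mean, limit read from the data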;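 note: 0% = DMSO neutral controls and 100% = 20 µM radicicol positive controls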
TIM10 inh – TIM10 yeast growth inhibition. S. cerevisiae TIM10 strain growth, BacTiter-Glo luminescence, 24 h. AID 463195. inhibition, % at 10 µM. actives 1.4% (n = 330,000);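 active = inhibition of 40% or more at the single tested concentration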;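 note: wild-type TIM10 isogenic control strain grown at permissive 25 °C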
Active calls of the source: *; u = inconclusive; x = not tested or not shown.

SMILES | SKKanGAS inh | NALP1 inh | tim10-1 inh | tim23-1 inh | PfHsp90 yeast 2 | TIM10 inh
O=C(COc1ccccc1)Nc1nnc(-c2ccc(Cl)cc2)o1 | 44 | 7 | 19 | 25 | -37 | 11
CCn1cc(C(=O)O)c(=O)c2cc(F)c(N3CCN(C(=S)Nc4ccccc4OC)CC3)cc21 | -2 | 21 | 1 | -10 | -7 | 7
CC(C)c1nc2ccccn2c1NC1CCCCC1 | -5 | 24* | 11 | 6 | 34 | 4
CC1CCC(NS(=O)(=O)c2ccc(Cl)s2)CC1 (stereo not drawn) | x | x | 36 | 48 | 0 | 4
CC1CCN(c2nc(CN3CCCCC3)nc3scc(-c4ccccc4)c23)CC1 | u | 50* | 19 | 26 | 7 | 24
CC1(C(=O)OCC(=O)Nc2nc(-c3ccc(F)c(F)c3)cs2)CC1(Cl)Cl (stereo not drawn) | 71* | 23 | 0 | 23 | 14 | 30
CC(C)Cc1cc(C(=O)N2N=C(C(F)F)CC2(O)C(F)F)c2ccccc2n1 (stereo not drawn) | -7 | 6 | 22 | 18 | x | 4
COc1ccc2c(=O)c(C(=O)NCc3ccccc3)c[nH]c2c1 | -17 | 7 | 12 | 2 | 2 | 9
CCc1noc(C)c1C(=O)OCC(=O)NC(=O)c1ccccc1 | 50* | 8 | -20 | 11 | 10 | -3
N#Cc1nc(-c2ccc(OCc3ccccc3Cl)cc2)oc1NCCCn1ccnc1 | 74* | 12 | 26 | 35 | x | 8
COc1ccc(OC)c(NS(=O)(=O)Cc2ccccc2)c1 | 2 | 42* | 9 | -5 | x | -23
CC1(C)N=C(SCC(=O)Nc2ccccc2)C(c2ccc(Cl)cc2)=N1 | 5 | 12 | 27 | 26 | 18 | 20
N#Cc1c(C(F)(F)F)cc(-c2ccccc2)n(N)c1=O | 0 | 14 | -2 | 4 | -16 | 16
Cc1nc(-c2ccc3c(c2)OCCCO3)cs1 | -6 | 42* | 4 | 5 | 9 | -9
O=C(Cc1cccs1)NNC(=S)NC(=O)c1ccccc1 | 56* | -6 | 19 | -43 | -1 | -14
COc1ccc(C(=O)NC(=S)NNC(=O)c2ccccc2C)cc1 | 101* | x | -8 | 31 | -1 | 3
COc1ccc(N2CCN(C(=O)c3ccc(S(=O)(=O)NCc4ccco4)cc3)CC2)cc1 | x | x | 21 | 22 | 13 | 7
CCCCN(CCCC)C(=S)N/N=C/c1c(C)[nH]n(-c2ccccc2)c1=O | 88* | 12 | 19 | 10 | -17 | 26
Cc1cccc(-n2ncc3c(N4CCCc5ccccc54)ncnc32)c1 | 5 | -9 | 22 | 9 | x | 7
CC(=O)N1CCN(S(=O)(=O)c2cccc(C(=O)NNC(=O)c3ccc(Br)cc3)c2)CC1 | x | x | x | x | 23 | x
Cc1ccc2c(c1)c1c3n2CCCNC3CCC1 (stereo not drawn) | -13 | 66 | 14 | 19 | 49 | 1
COc1ccc(C(=O)Oc2ccc(C(=S)N3CCCC3)cc2)cc1OC | 2 | 24 | 38 | 18 | x | 4
COc1cccc2cc(C(=O)C3=C(O)C(=O)N(CCN4CCOCC4)C3c3ccc(C(C)(C)C)cc3)oc12 (stereo not drawn) | 21 | 10 | 22 | 16 | 7 | 8
Cc1nn(Cc2ccccc2)c2c1C(c1cccnc1)C(C#N)=C(N)O2 (stereo not drawn) | -1 | 41* | 19 | 33 | 2 | 18
O=C1CCCN1CCC1CCN(C2CC(=O)N(c3ccc(Cl)cc3)C2=O)CC1 (stereo not drawn) | -6 | 7 | 36 | 39 | 102* | 32
SMILES | SKKanGAS inh | NALP1 inh | tim10-1 inh | tim23-1 inh | PfHsp90 yeast 2 | TIM10 inh
CCn1ncc(/C=C2/SC(=S)NC2=O)c1C | 13 | 36 | 23 | 15 | -21 | 12
Cc1ccc(NC(=O)CSc2nc(O)cc(=O)n2-c2ccc(C)cc2)cc1 | 77* | -11 | 7 | 12 | 15 | 10
COc1ccc(C(=O)C(/C=N/O)=N/Nc2ccc(F)cc2)cc1 | 18 | 20* | 25 | 22 | -10 | -16
CC1(C)CC[C@]2(C(=O)O)CC[C@]3(C)C(=CC[C@@H]4[C@@]5(C)CC[C@H](O[C@@H]6O[C@H](C(=O)O)[C@@H](O)[C@H](O[C@@H]7OC[C@H](O)[C@H](O)[C@H]7O)[C@H]6O)C(C)(C)[C@@H]5CC[C@]43C)[C@@H]2C1 | x | x | -253 | -84 | 108* | -12
CC1CCCN(CCOCCOc2ccc(Cl)cc2Br)C1 (stereo not drawn) | -3 | 42* | -4 | -6 | -19 | -36
Cc1ccc(S(=O)(=O)N2CCN(c3ccc(N4CCOCC4)nn3)CC2)cc1[N+](=O)[O-] | -13 | x | 1 | 6 | -9 | 0
Cc1sc2nc(-c3ccccn3)[nH]c(=O)c2c1-c1ccccc1 | 80* | -30 | 3 | 11 | -22 | 7
Cc1cccc(NC(=O)c2nc[nH]c2C(=O)N[C@@H](Cc2ccccc2)C(=O)OC(C)(C)C)c1 | 98* | x | 11 | 25 | 1 | 11
Cc1ccc(CNC(=O)c2nn(C)c(C)c2[N+](=O)[O-])cc1 | -11 | 33 | 2 | 11 | 34 | -4
CCC(=O)c1c(OCc2ccccc2)ccc2c(C)cc(=O)oc12 | 0 | 8 | 12 | 23 | x | 14
COc1ccc(-c2csc(NC(=O)c3ccccc3OC)c2C(=O)O)cc1OC | 10 | -9 | -32 | -6 | 9 | -8
COC(=O)C/C=C/[C@@H](C)[C@@H](/C=N/OC[C@H]1O[C@H](c2ccccc2)C=C[C@@H]1Oc1ccc(OC)cc1)NS(=O)(=O)c1ccc(C)cc1 | 9 | 30 | 20 | -4 | x | -9
N#Cc1c(-c2ccccc2)nc(SCc2ccc(Cl)cc2)[nH]c1=O | 61* | 18 | 23 | 16 | -9 | 11
CCn1c(C)nc2cc(C(=O)NNC(=S)NC(=O)c3ccc(OC)cc3)ccc21 | 59* | -31 | 9 | 22 | 60 | -1
CC1=CC2C(C(O)CC3(C)C2CC(C)C32OCOC23COCO3)C2(C)C/C(=C\O)C(=O)C=C12 (stereo not drawn) | x | x | x | x | 110* | x
CC(=O)Oc1c(I)cc(I)cc1C(=O)Nc1ccc(Cl)cc1 | 124* | 3 | 37 | 42 | x | -2
COc1ccc(CCNc2nc(-c3ccccn3)cs2)cc1OC | 75* | x | -6 | -6 | 25 | 16
Cc1ccc(C)n1-c1sc2c(c1C#N)CCC(C)C2 (stereo not drawn) | 62* | 35* | 30 | 23 | -1 | 2
Cc1ccccc1NC(=O)C1CC(=O)N(c2ccc3c4c(cccc24)CC3)C1 (stereo not drawn) | 1 | 11 | 4 | 11 | -15 | 7
O=C(Nc1ccc(S(=O)(=O)NCc2ccccc2)cc1)C1CCCCC1 | -24 | 32* | -4 | 6 | 9 | -2
CSc1ccccc1NC(=S)N/N=C/c1cccn1Cc1cccc(C)c1 | 36 | 2 | 38 | 16 | -27 | 37
CCc1nc(N)nc(N)c1-c1ccc(Cl)cc1 | 70* | 28 | 12 | -2 | -5 | 4
CCCCn1c(O)c(C(CC)=Nc2ccc3c(c2)CCC3)c(=O)[nH]c1=O | 53* | 6 | 12 | 4 | -3 | 31
CC(=O)Nc1ncc(N=Nc2cccc(C(F)(F)F)c2)s1 | 1 | -3 | 12 | 15 | -23 | -2
Cc1cc2ccccn2c1C(=O)c1cccc([N+](=O)[O-])c1 | 7 | 7 | 10 | 28 | -12 | -7
COc1ccc(/C=C/C(=O)NC(=S)NNC(=O)c2ccco2)cc1OC | 84* | x | -4 | -37 | -13 | -14

High-throughput results: PubChem BioAssay, several laboratories
